Most compounds without a hit are left out; they make up all but 3.8% or so of the library.
TIM10 inh = growth inhibitors of isogenic TIM10 control yeast, primary screen, counter-screen for tim10-1 yeast inhibitor project, luminescence, uHTS. S. cerevisiae TIM10 strain growth, BacTiter-Glo luminescence, 24 h. hit rate 1.4% among 330,000. AID 463195, 2010. inhibition, % at 10 µM;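 active means inhibition of 40% or more at the single tested concentration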;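 further: wild-type TIM10 isogenic control strain grown at permissive 25 °C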
tim23-1 inh = growth inhibitors of tim23-1 mutant yeast, primary screen, luminescence, uHTS; S. cerevisiae tim23-1 growth, BacTiter-Glo luminescence, 24 h; inhibition, % at 20 µM; hit rate 1.3% among 330,000; AID 463212, 2010;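 active means growth inhibition of the mutant yeast at or above 50%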;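 further: temperature-sensitive mutant grown at 25 °C; plate controls were DMSO-treated mutant yeast for no effect and medium wells lacking yeast for full effect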
PfHsp90 set2 = growth inhibition of PfHsp90-expressing yeast, primary screen, antimalarial PfHsp90 inhibitor project, S. cerevisiae, BacTiter-Glo luminescence, single point, set 2. BacTiter-Glo ATP, 48 h; yeast lacking PDR1 and PDR3 efflux regulators. inhibition, % at 9.4 µM. hit rate 0.32% among 310,000. AID 504621, 2011;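 active means every replicate shows inhibition above about 80%, whatever the replicate mean, limit read from the data; inconclusive means mean inhibition reaches the set limit but some replicate falls short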;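 further: 0% = DMSO neutral controls and 100% = 20 µM radicicol positive controls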
tim10-1 inh = growth inhibitors of tim10-1 mutant yeast, primary screen, luminescence, uHTS; S. cerevisiae tim10-1 ts strain growth, BacTiter-Glo, 24 h; inhibition, % at 20 µM; hit rate 2.2% among 330,000; AID 463190, 2010;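 active means inhibition of at least 40%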;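 further: mutant grown at 25 °C; 0% = DMSO wells with yeast and 100% = wells holding no yeast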
B2AR ag = beta2AR agonists driving receptor internalization, primary screen, cell-based, FAP fluorogen, flow cytometry; Am2.2-beta2AR cells; response, % (no concentration beside the values); hit rate 0.43% among 340,000; AID 504454, 2011;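 active means response above a set limit, near 3 SD of response in nonfluorescent compounds, cut at about 42% in these data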
Target sequence (P07550 whole entry, looked up): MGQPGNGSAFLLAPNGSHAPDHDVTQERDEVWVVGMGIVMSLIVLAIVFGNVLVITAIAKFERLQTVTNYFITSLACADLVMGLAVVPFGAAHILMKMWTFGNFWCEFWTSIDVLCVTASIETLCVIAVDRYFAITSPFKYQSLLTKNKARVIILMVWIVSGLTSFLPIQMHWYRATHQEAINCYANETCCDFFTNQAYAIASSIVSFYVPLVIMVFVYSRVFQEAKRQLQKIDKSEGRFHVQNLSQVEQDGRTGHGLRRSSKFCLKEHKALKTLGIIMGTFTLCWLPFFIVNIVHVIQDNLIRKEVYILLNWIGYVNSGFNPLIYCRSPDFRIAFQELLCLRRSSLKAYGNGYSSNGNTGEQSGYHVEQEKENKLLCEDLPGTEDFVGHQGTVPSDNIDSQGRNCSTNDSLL
tim10-1 conf = growth inhibitors of tim10-1 mutant yeast, confirmation, single concentration, luminescence, S. cerevisiae. S. cerevisiae tim10-1 ts strain growth, BacTiter-Glo, 24 h. hit rate 56% among 7,400. inhibition, % at 20 µM. shares compounds with tim10-1 inh;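 active means inhibition of yeast growth at or above a set limit in either of two repeat tests at 20 µM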;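 further: tim10-1 mutant grown at permissive 25 °C to find synthetic lethal compounds; 0% = DMSO yeast wells and 100% = medium wells without yeast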
tim10 confirm = growth inhibitors of wild-type TIM10 yeast, confirmation, counter-screen for tim10-1 synthetic lethality project, single concentration, luminescence, S. cerevisiae | shares compounds with TIM10 inh | S. cerevisiae tim10 strain growth, BacTiter-Glo luminescence, 24 h | inhibition, % at 10 µM | hit rate 63% among 4,600 | AID 463215, 2010;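 active means inhibition of yeast growth at or above a set limit in either of two replicates at 10 µM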;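 further: this counterscreen used the strain with wild-type TIM10; 0% = yeast with DMSO and 100% = medium wells lacking yeast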
tim23-1 confirm = tim23-1 mutant yeast growth inhibitors, confirmation, luminescence, single concentration; shares compounds with tim23-1 inh; hit rate 83% among 4,400; S. cerevisiae tim23-1 growth, BacTiter-Glo luminescence, 24 h; inhibition, % at 20 µM;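 active means inhibition above about 39% in either of two replicate wells at 20 µM, limit read from the data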;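 further: temperature-sensitive tim23-1 mutant grown at 25 °C; 0% = DMSO wells with yeast and 100% = medium wells without yeast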
An asterisk follows results filed as active; ? = inconclusive; . = no result shown; ! = not active in a repeat.

SMILES | TIM10 inh | tim23-1 inh | PfHsp90 set2 | tim10-1 inh | B2AR ag | tim10-1 conf | tim10 confirm | tim23-1 confirm
COc1ccc(CCC(=O)OCC(=O)Nc2c(C)n(C)n(-c3ccccc3)c2=O)cc1 | -4 | 0 | . | -9 | 2 | . | . | .
CCOC(=O)N/N=C/c1c(C)nn(-c2cccc(C(F)(F)F)c2)c1Cl | 24 | 58* | -68 | 47* | 0 | 36* | . | 60*
N/C(=N\OC(=O)CCc1ccccc1)c1ccc(Br)cc1 | 61* | 65* | 17 | 47* | -2 | 56* | 55* | 46*
O=C(/C=C/c1cccs1)NC(=S)NNC(=O)c1ccccc1O | 42* | 64* | 28 | 44* | 5 | 24 | 42* | 66*
C=CCN(c1ccccc1OC)S(=O)(=O)c1cccc(C(=O)NCC(c2ccc(OC)cc2)N2CCCC2)c1 (stereo unspecified) | . | . | 17 | . | 14 | . | . | .
Cc1cc(N)ncc1[N+](=O)[O-] | . | . | -2 | . | 10 | . | . | .
CCOc1ccc(NS(=O)(=O)c2c(C(=O)N3CCCCCC3)c(C)n(C)c2C)cc1 | 9 | 14 | -10 | 16 | -9 | . | . | .
CC(C)(C)c1cc(C(=O)CCN2CCOCC2)cc(C(C)(C)C)c1O | 76* | 74* | -9 | 77* | 3 | 76* | 80* | 56*
Cc1cccc(/C(N)=N/OC(=O)C23CC4CC(CC(C4)C2)C3)c1 | 80* | 68* | -19 | 55* | 2 | 57* | 5 | 66*
CS(=O)(=O)n1nc(OC(=O)c2cccs2)cc1N | 0 | 16 | 1 | 5 | 1 | . | . | .
COc1ccc(O)c(-c2cc(-c3ccccc3[N+](=O)[O-])[nH]n2)c1 | 35 | 36 | -12 | 21 | -5 | . | . | .
N/C(=N\OC(=O)c1ccc(Br)o1)c1ccccn1 | 26 | 17 | 13 | 29 | -3 | . | . | .
CCCCCCCCCCCCCCCCn1cc[n+](C)c1 | 67*! | 55* | 129* | 93* | 8 | 53* | 58* | 63*
CCN(CC)S(=O)(=O)c1ccc(C(O)=C(C#N)c2nc3ccccc3n2C)cc1 | . | . | -18 | . | 1 | . | . | .
CC(C)C(=O)NC(c1ccco1)c1ccc2cccnc2c1O (stereo unspecified) | 18 | 35 | 10 | 26 | -7 | . | . | .
CCCC1(C2CCCC2)NC(=O)NC1=O (stereo unspecified) | . | . | -22 | . | -8 | . | . | .
Clc1cccc(CSc2nnc(-c3c[nH]c4ccccc34)o2)c1 | 19 | 2 | -44 | 24 | 1 | . | . | .
CCOC(=O)c1[nH]c(C=O)c(C(=O)OCC)c1C | 67* | 76* | -12 | 60* | 7 | 50* | 55* | 80*
Cc1cccc(NC(=O)Cc2coc3ccc4ccccc4c23)n1 | 31 | 51* | -59 | 46* | 0 | 36* | . | 56*
COc1cc2c(c(OC)c1OC)-c1ccc(OC)c(=O)cc1C(NC(=O)c1ccccc1)CC2 (stereo unspecified) | . | . | -18 | . | 11 | . | . | .
CS(=O)(=O)c1ccc(C(=O)OCc2nnc(-c3ccc(Cl)cc3)o2)cc1[N+](=O)[O-] | 51* | 48 | . | 59* | 93* | 56* | 41* | .
CCn1c(C(=O)NC(C)c2ccc3c(c2)OCCO3)cc2sccc21 (stereo unspecified) | 19 | 53* | 36 | 44* | -7 | 32* | . | 46*
Cc1cccc(Nc2ncc3c(n2)CC(c2ccco2)CC3=O)c1 (stereo unspecified) | 14 | 22 | -10 | 25 | -1 | . | . | .
COCCNC(=O)c1c[nH]c2ccc(S(=O)(=O)N(C)c3ccc(C)c(C)c3)cc2c1=O | 1 | 8 | 16 | 2 | 18 | . | . | .
O=C(/C=C/c1ccnc2ccccc12)c1cccs1 | 79* | 67* | 85* | 71* | 7 | 72* | 83* | -29
SMILES | TIM10 inh | tim23-1 inh | PfHsp90 set2 | tim10-1 inh | B2AR ag | tim10-1 conf | tim10 confirm | tim23-1 confirm
CCN1C(=O)N[C@@H](c2cccc(C(F)(F)F)c2)[C@@H](C(=O)OC)[C@H]1C | 1 | -2 | 1 | -16 | -6 | . | . | .
CCOC(=O)N1CCC(N2Cc3cccc(C(=O)Nc4ccc(CC)cc4)c3C2=O)CC1 | 30 | 29 | . | 39 | 5 | . | . | .
O=C(NCCc1ccccc1)C(=O)c1c(-c2ccccc2)cc2ccccn12 | 27 | 53* | -39 | 51* | -3 | 36* | . | 54*
COc1ccc(NC(=O)/C(Cl)=C(/Cl)S(=O)Cc2ccccc2Cl)cn1 (stereo unspecified) | 55* | 79* | 107* | 42* | 58* | 23 | 84* | 21
S=C(NCc1cccs1)Nc1cccc(Cl)c1Cl | 41* | 56* | -20 | 50* | -4 | 32* | 5 | 56*
CCOC(=O)c1c(C)oc2c(F)c(F)c(F)c(F)c2c1=O | 24 | 74* | . | 42* | 43* | 14 | . | 48*
COc1ccc(NC(=O)CSc2nc(C)cc(C)n2)cc1 | 0 | 3 | 13 | -3 | -8 | . | . | .
CC(=O)NCCn1c(SCc2ccc(C)cc2C)nc2ccccc2c1=O | 34 | 56* | 4 | 40* | -7 | 27 | . | 33
O=C(CCN1C(=O)c2ccccc2C1=O)Nc1sc2c(c1C(=O)NCC1CCCO1)CCC2 (stereo unspecified) | 0 | 18 | -6 | 22 | -5 | . | . | .
N/C(=N\OC(=O)Nc1ccccc1)c1ncc([N+](=O)[O-])s1 | 57* | 77* | 12 | 51* | 11 | 48* | 60* | 19
O=c1cc(-c2ccc(C3CCCCC3)cc2)[nH][nH]1 | 29 | 74* | 94* | 59* | 25 | 32* | . | -4
CCOC(=O)C1=C(SCC)c2cc3c(n2C1=O)CCCC3 | 59* | 59* | 25 | 65* | -15 | 48* | -12 | 61*
CC(C)(C)c1nn(-c2ccccc2)c2[nH]c(=O)c(CNCc3ccco3)cc12 | 23 | 38 | -4 | 36 | -3 | . | . | .
CC(C)(C)OC(=O)N1CCC(NC(=O)c2[nH]cnc2C(=O)Nc2cccc(Cl)c2)CC1 | 8 | -7 | -90 | 21 | -1 | . | . | .
C[C@@H]1C=CC(=O)O[C@@H]1c1ccc(Cl)cc1 | 43* | 56* | . | 45* | . | 41* | 41* | 40*

Screens deposited in PubChem BioAssay by several laboratories.
